Source: PubChem BioAssay (NCI)
Compounds without any hit were thinned out: in the full panel of roughly 79,000, 15% have a hit. A number with no mark means an inactive call. Active and inactive are the calls of the source. No stated cut-off is given here; in the data, active means growth inhibition above about 70%; inactive means the rest.

Assays:
[1] = NCI Yeast Anticancer Drug Screen. Data for the rad52 strain (AID 147);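 further: 0% = growth of vehicle-treated control cultures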; details: S. cerevisiae rad52 mutant growth inhibition, stronger effect = higher value
How it was run: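 DNA repair-defective yeast; compound exposure; growth scored against vehicle controls.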

[2] = NCI Yeast Anticancer Drug Screen. Data for the wt1 strain (AID 149);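 further: 0% = growth of vehicle-treated wt1 cultures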; details: S. cerevisiae wt1 strain (SPY 50644) growth inhibition, stronger effect = higher value
How it was run: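 The wt1 strain was treated with compounds, and growth was compared with vehicle-treated cultures to give inhibition.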

[3] = NCI Yeast Anticancer Drug Screen. Data for the rad50EPP+ strain (AID 151);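 further: 0% = growth of vehicle-treated control cultures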; details: S. cerevisiae rad50 mutant strain, stronger effect = higher value
How it was run: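 rad50EPP+ yeast treated with test compounds. Readout: growth vs vehicle control.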

[4] = NCI Yeast Anticancer Drug Screen. Data for the mgt1 strain (AID 153); details: S. cerevisiae mgt1 mutant growth inhibition, stronger effect = higher value
How it was run: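 Growth inhibition relative to vehicle controls was scored for the mgt1 yeast strain after compound exposure.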

[5] = NCI Yeast Anticancer Drug Screen. Data for the rad50 strain (AID 155);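 further: 0% = growth of vehicle-only cultures of the same strain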; details: S. cerevisiae rad50 strain growth inhibition, stronger effect = higher value
How it was run: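 Cells are treated with compound, grown, and their growth is then scored against vehicle-only cultures of the same repair-deficient yeast strain.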

[6] = NCI Yeast Anticancer Drug Screen. Data for the mec2-1 strain (AID 157); details: S. cerevisiae mec2-1 strain, stronger effect = higher value
How it was run: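 Growth inhibition is read against vehicle-treated controls after compound exposure of the mec2-1 yeast strain, which is defective in DNA damage repair or cell cycle control.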

[7] = NCI Yeast Anticancer Drug Screen. Data for the rad14 strain (AID 159);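 further: 0% = growth of vehicle-treated control cultures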; details: S. cerevisiae rad14 strain growth inhibition, stronger effect = higher value
How it was run: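 Readout: yeast growth inhibition, referenced to vehicle-only cultures. Strain bears a defined alteration in DNA damage repair.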

[8] = NCI Yeast Anticancer Drug Screen. Data for the sgs1 mgt1 strain (AID 161);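 further: 0% = growth of cultures given vehicle only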; details: S. cerevisiae sgs1 mgt1 strain, stronger effect = higher value
How it was run: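 Growth of a repair-deficient yeast mutant was monitored after compound treatment and expressed as inhibition relative to vehicle-treated cultures.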

[9] = NCI Yeast Anticancer Drug Screen. Data for the CLN2oe strain (AID 163);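 further: 0% = growth of vehicle-only control cultures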; details: S. cerevisiae CLN2oe strain, stronger effect = higher value
How it was run: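 Compound-treated yeast; growth vs vehicle ctrl = % inhibition. Genetically altered strain (cell-cycle control).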

[10] = NCI Yeast Anticancer Drug Screen. Data for the bub3 strain (AID 167); details: S. cerevisiae bub3 mutant strain, stronger effect = higher value
How it was run: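 Part of a panel of yeast mutants defective in DNA damage repair or cell cycle regulation. Each strain is grown with compound, and inhibition is calculated relative to solvent-treated cultures.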

[11] = NCI Yeast Anticancer Drug Screen. Data for the wt2 strain (AID 169);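 further: 0% = growth of vehicle-treated yeast cultures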; details: S. cerevisiae wt2 strain growth inhibition, stronger effect = higher value
How it was run: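 Compound exposure of yeast; growth compared with vehicle controls; inhibition reported.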

[12] = NCI Yeast Anticancer Drug Screen. Data for the mlh1 strain (AID 171);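 further: 0% = growth of vehicle-treated control cultures of the same strain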; details: S. cerevisiae mlh1 strain growth inhibition, stronger effect = higher value
How it was run: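 Compounds are applied to a genetically altered yeast strain, and its growth is compared with that of vehicle-treated cultures to give percent inhibition.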

[13] = NCI Yeast Anticancer Drug Screen. Data for the sgs1 strain (AID 173);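 further: 0% = growth of vehicle-only control cultures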; details: S. cerevisiae sgs1 mutant, stronger effect = higher value
How it was run: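 Compounds applied to genetically altered yeast; growth compared with vehicle-treated cultures to give % inhibition.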

[14] = NCI Yeast Anticancer Drug Screen. Data for the mlh1 rad18 strain (AID 175); details: S. cerevisiae mlh1 rad18 strain growth inhibition, stronger effect = higher value
How it was run: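 Cells of a genetically altered yeast strain, deficient in DNA damage repair, were treated with compound. Their growth was then compared with that of vehicle-treated cultures to give inhibition.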

[15] = NCI Yeast Anticancer Drug Screen. Data for the rad18 strain (AID 177); details: S. cerevisiae rad18 mutant growth inhibition, stronger effect = higher value
How it was run: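 Compounds are applied to a repair-deficient yeast strain, and growth is compared with that of vehicle-treated cultures to give percent inhibition.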

[16] = NCI Yeast Anticancer Drug Screen. Data for the cln2 rad14 strain (AID 165);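 further: 0% = growth equal to vehicle treated cultures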; details: S. cerevisiae cln2 rad14 strain, stronger effect = higher value
How it was run: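 Growth inhibition, relative to vehicle-treated controls, is the read-out. The test organism is a yeast strain with defined genetic alterations, cln2 rad14.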

[17] = at 5.0 µM (retest, dose inferred, filed as 0.5)
[18] = at 50.0 µM (retest, dose inferred, filed as 5.0)

SMILES: CCCCCC(=O)c1ccc(O)cc1O
- growth inhibition ([1]; at 1.2 µM): -14%
- growth inhibition ([1]; at 3.7 µM): 1%
- growth inhibition ([1]; at 11.0 µM): 10%
- growth inhibition ([1]; at 33.0 µM): 90% (active)
- growth inhibition ([1]; at 100.0 µM): 98% (active)
- growth inhibition ([2]; at 1.2 µM): -14%
- growth inhibition ([2]; at 3.7 µM): -18%
- growth inhibition ([2]; at 11.0 µM): -6%
- growth inhibition ([2]; at 33.0 µM): 91% (active)
- growth inhibition ([2]; at 100.0 µM): 99% (active)
- growth inhibition ([3]; at 1.2 µM): 15%
- growth inhibition ([3]; at 3.7 µM): 23%
- growth inhibition ([3]; at 11.0 µM): 33%
- growth inhibition ([3]; at 33.0 µM): 59%
- growth inhibition ([3]; at 100.0 µM): 98% (active)
- growth inhibition ([4]; at 1.2 µM): 17%
- growth inhibition ([4]; at 3.7 µM): -2%
- growth inhibition ([4]; at 11.0 µM): 12%
- growth inhibition ([4]; at 33.0 µM): 93% (active)
- growth inhibition ([4]; at 100.0 µM): 99% (active)
- growth inhibition ([5]; at 1.2 µM): -7%
- growth inhibition ([5]; at 3.7 µM): -4%
- growth inhibition [5, 17]: 92% (active)
- growth inhibition ([5]; at 11.0 µM): 2%
- growth inhibition ([5]; at 33.0 µM): 91% (active)
- growth inhibition [5, 18]: 98% (active)
- growth inhibition ([5]; at 50.0 µM): 89.2% (active)
- growth inhibition ([5]; at 100.0 µM): 97% (active)
- growth inhibition ([6]; at 1.2 µM): -7%
- growth inhibition ([6]; at 3.7 µM): -6%
- growth inhibition [6, 17]: 91% (active)
- growth inhibition ([6]; at 11.0 µM): 10%
- growth inhibition ([6]; at 33.0 µM): 95% (active)
- growth inhibition [6, 18]: 99% (active)
- growth inhibition ([6]; at 50.0 µM): 91.8% (active)
- growth inhibition ([6]; at 100.0 µM): 99% (active)
- growth inhibition ([7]; at 1.2 µM): -9%
- growth inhibition ([7]; at 3.7 µM): -5%
- growth inhibition ([7]; at 11.0 µM): -3%
- growth inhibition ([7]; at 33.0 µM): 90% (active)
- growth inhibition ([7]; at 100.0 µM): 98% (active)
- growth inhibition [8, 17]: -5%
- growth inhibition [8, 18]: 92% (active)
- growth inhibition ([9]; at 1.2 µM): -3%
- growth inhibition ([9]; at 3.7 µM): 8%
- growth inhibition ([9]; at 11.0 µM): 1%
- growth inhibition ([9]; at 33.0 µM): 86% (active)
- growth inhibition ([9]; at 100.0 µM): 99% (active)
- growth inhibition ([10]; at 1.2 µM): 8%
- growth inhibition ([10]; at 3.7 µM): 14%
- growth inhibition [10, 17]: 33%
- growth inhibition ([10]; at 11.0 µM): 40%
- growth inhibition ([10]; at 33.0 µM): 93% (active)
- growth inhibition [10, 18]: 92% (active)
- growth inhibition ([10]; at 100.0 µM): 99% (active)
- growth inhibition ([11]; at 1.2 µM): -3%
- growth inhibition ([11]; at 3.7 µM): -4%
- growth inhibition ([11]; at 11.0 µM): -18%
- growth inhibition ([11]; at 33.0 µM): 87% (active)
- growth inhibition ([11]; at 100.0 µM): 99% (active)
- growth inhibition ([12]; at 1.2 µM): 7%
- growth inhibition ([12]; at 3.7 µM): 10%
- growth inhibition ([12]; at 11.0 µM): 20%
- growth inhibition ([12]; at 33.0 µM): 90% (active)
- growth inhibition ([12]; at 100.0 µM): 95% (active)
- growth inhibition ([13]; at 1.2 µM): -19%
- growth inhibition ([13]; at 3.7 µM): -2%
- growth inhibition ([13]; at 11.0 µM): -6%
- growth inhibition ([13]; at 33.0 µM): 90% (active)
- growth inhibition ([13]; at 100.0 µM): 98% (active)
- growth inhibition [14, 17]: 97% (active)
- growth inhibition [14, 18]: 99% (active)
- growth inhibition ([14]; at 50.0 µM): 91.2% (active)
- growth inhibition ([15]; at 1.2 µM): -17%
- growth inhibition ([15]; at 3.7 µM): 3%
- growth inhibition ([15]; at 11.0 µM): 9%
- growth inhibition ([15]; at 33.0 µM): 92% (active)
- growth inhibition ([15]; at 100.0 µM): 98% (active)

SMILES: CC[C@@]1(OC(=O)CN(C)C)C(=O)OCc2c1cc1n(c2=O)Cc2cc3c(N)cccc3nc2-1
- growth inhibition ([1]; at 1.2 µM): 53%
- growth inhibition ([1]; at 3.7 µM): 75% (active)
- growth inhibition ([1]; at 11.0 µM): 88% (active)
- growth inhibition ([1]; at 33.0 µM): 93% (active)
- growth inhibition ([1]; at 100.0 µM): 95% (active)
- growth inhibition ([2]; at 1.2 µM): 0%
- growth inhibition ([2]; at 3.7 µM): -2%
- growth inhibition ([2]; at 11.0 µM): -1%
- growth inhibition ([2]; at 33.0 µM): 6%
- growth inhibition ([2]; at 100.0 µM): 25%
- growth inhibition ([3]; at 1.2 µM): 7%
- growth inhibition ([3]; at 3.7 µM): 22%
- growth inhibition ([3]; at 11.0 µM): 55%
- growth inhibition ([3]; at 33.0 µM): 77% (active)
- growth inhibition ([3]; at 100.0 µM): 87% (active)
- growth inhibition ([4]; at 1.2 µM): -2%
- growth inhibition ([4]; at 3.7 µM): 0%
- growth inhibition ([4]; at 11.0 µM): 2%
- growth inhibition ([4]; at 33.0 µM): 20%
- growth inhibition ([4]; at 100.0 µM): 39%
- growth inhibition ([5]; at 1.2 µM): 68%
- growth inhibition ([5]; at 3.7 µM): 82% (active)
- growth inhibition [5, 17]: 90% (active)
- growth inhibition ([5]; at 11.0 µM): 91% (active)
- growth inhibition ([5]; at 33.0 µM): 94% (active)
- growth inhibition [5, 18]: 90% (active)
- growth inhibition ([5]; at 50.0 µM): -17.9%
- growth inhibition ([5]; at 100.0 µM): 95% (active)
- growth inhibition ([6]; at 1.2 µM): 0%
- growth inhibition ([6]; at 3.7 µM): 8%
- growth inhibition [6, 17]: 22%
- growth inhibition ([6]; at 11.0 µM): 46%
- growth inhibition ([6]; at 33.0 µM): 88% (active)
- growth inhibition [6, 18]: 22%
- growth inhibition ([6]; at 50.0 µM): 58.4%
- growth inhibition ([6]; at 100.0 µM): 96% (active)
- growth inhibition ([7]; at 1.2 µM): 2%
- growth inhibition ([7]; at 3.7 µM): 0%
- growth inhibition ([7]; at 11.0 µM): 4%
- growth inhibition ([7]; at 33.0 µM): 19%
- growth inhibition ([7]; at 100.0 µM): 51%
- growth inhibition [8, 17]: 14%
- growth inhibition [8, 18]: 14%
- growth inhibition ([8]; at 50.0 µM): 6.05%
- growth inhibition [16, 17]: 17%
- growth inhibition [16, 18]: 17%
- growth inhibition ([16]; at 50.0 µM): 31.1%
- growth inhibition ([10]; at 1.2 µM): -14%
- growth inhibition ([10]; at 3.7 µM): -20%
- growth inhibition [10, 17]: 6%
- growth inhibition ([10]; at 11.0 µM): -3%
- growth inhibition ([10]; at 33.0 µM): 20%
- growth inhibition [10, 18]: 6%
- growth inhibition ([10]; at 50.0 µM): 0.7%
- growth inhibition ([10]; at 100.0 µM): 59%
- growth inhibition ([11]; at 1.2 µM): -2%
- growth inhibition ([11]; at 3.7 µM): 1%
- growth inhibition ([11]; at 11.0 µM): 3%
- growth inhibition ([11]; at 33.0 µM): 13%
- growth inhibition ([11]; at 100.0 µM): 32%
- growth inhibition ([12]; at 1.2 µM): -1%
- growth inhibition ([12]; at 3.7 µM): -2%
- growth inhibition ([12]; at 11.0 µM): 1%
- growth inhibition ([12]; at 33.0 µM): 28%
- growth inhibition ([12]; at 100.0 µM): 55%
- growth inhibition ([13]; at 1.2 µM): 0%
- growth inhibition ([13]; at 3.7 µM): 4%
- growth inhibition ([13]; at 11.0 µM): 17%
- growth inhibition ([13]; at 33.0 µM): 40%
- growth inhibition ([13]; at 100.0 µM): 64%
- growth inhibition [14, 17]: 27%
- growth inhibition [14, 18]: 27%
- growth inhibition ([14]; at 50.0 µM): 73.5% (active)
- growth inhibition ([15]; at 1.2 µM): -18%
- growth inhibition ([15]; at 3.7 µM): -5%
- growth inhibition ([15]; at 11.0 µM): 5%
- growth inhibition ([15]; at 33.0 µM): 19%
- growth inhibition ([15]; at 100.0 µM): 51%
